From ChEMBL document CHEMBL3988442, “University of Dundee, Small-Polar-MMV Screening Library” (2021)
Where “and” joins values, the source holds several entries; their conditions need not be identical. Equal entries are not always repeated. For some assays here: Entries with a potency or affinity are not part of this list.

Columns and labels:
Set-up in all cases: scale not given: direction of the effect not stated beside the values
[1] = biological target: Protein translocase subunit SecA (Escherichia coli (strain K12)) (UniProt P10408); test: Assay to Identify E. coli SecA ATPase Inhibitors; type: functional; settings: 30 µM
Chain of Protein translocase subunit SecA (Escherichia coli (strain K12)) (P10408 whole entry): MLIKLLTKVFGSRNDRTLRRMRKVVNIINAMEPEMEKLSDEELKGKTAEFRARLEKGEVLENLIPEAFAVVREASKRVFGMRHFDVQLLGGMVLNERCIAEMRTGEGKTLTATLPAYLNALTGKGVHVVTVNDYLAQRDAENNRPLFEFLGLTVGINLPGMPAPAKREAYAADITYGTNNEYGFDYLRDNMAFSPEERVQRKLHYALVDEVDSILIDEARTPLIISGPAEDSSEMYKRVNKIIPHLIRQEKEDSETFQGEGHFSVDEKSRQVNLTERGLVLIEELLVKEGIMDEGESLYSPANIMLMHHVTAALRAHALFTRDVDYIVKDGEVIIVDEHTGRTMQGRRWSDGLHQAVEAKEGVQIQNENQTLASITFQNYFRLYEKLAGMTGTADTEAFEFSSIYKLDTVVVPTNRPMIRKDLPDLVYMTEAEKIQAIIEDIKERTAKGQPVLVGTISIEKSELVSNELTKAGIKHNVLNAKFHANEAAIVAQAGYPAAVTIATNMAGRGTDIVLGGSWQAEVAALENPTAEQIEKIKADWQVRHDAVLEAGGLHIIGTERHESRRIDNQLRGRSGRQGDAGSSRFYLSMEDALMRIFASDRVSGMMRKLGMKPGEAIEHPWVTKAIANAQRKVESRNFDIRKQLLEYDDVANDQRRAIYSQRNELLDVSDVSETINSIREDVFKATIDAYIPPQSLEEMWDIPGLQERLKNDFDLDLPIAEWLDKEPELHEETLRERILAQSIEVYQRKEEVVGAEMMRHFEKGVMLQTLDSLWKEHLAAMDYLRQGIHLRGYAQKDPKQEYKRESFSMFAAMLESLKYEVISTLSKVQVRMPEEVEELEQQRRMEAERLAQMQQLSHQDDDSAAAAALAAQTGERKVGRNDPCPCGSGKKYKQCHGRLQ

[2] = biological target: T1, Ubiquitin-activating enzyme e1, putative (Leishmania donovani (strain BPK282A1)) (UniProt E9BSI1); test: Leishmania donovani Ubiquitin Activating Enzyme (LdE1); type: functional; settings: 30 µM
T1 sequence (whole entry): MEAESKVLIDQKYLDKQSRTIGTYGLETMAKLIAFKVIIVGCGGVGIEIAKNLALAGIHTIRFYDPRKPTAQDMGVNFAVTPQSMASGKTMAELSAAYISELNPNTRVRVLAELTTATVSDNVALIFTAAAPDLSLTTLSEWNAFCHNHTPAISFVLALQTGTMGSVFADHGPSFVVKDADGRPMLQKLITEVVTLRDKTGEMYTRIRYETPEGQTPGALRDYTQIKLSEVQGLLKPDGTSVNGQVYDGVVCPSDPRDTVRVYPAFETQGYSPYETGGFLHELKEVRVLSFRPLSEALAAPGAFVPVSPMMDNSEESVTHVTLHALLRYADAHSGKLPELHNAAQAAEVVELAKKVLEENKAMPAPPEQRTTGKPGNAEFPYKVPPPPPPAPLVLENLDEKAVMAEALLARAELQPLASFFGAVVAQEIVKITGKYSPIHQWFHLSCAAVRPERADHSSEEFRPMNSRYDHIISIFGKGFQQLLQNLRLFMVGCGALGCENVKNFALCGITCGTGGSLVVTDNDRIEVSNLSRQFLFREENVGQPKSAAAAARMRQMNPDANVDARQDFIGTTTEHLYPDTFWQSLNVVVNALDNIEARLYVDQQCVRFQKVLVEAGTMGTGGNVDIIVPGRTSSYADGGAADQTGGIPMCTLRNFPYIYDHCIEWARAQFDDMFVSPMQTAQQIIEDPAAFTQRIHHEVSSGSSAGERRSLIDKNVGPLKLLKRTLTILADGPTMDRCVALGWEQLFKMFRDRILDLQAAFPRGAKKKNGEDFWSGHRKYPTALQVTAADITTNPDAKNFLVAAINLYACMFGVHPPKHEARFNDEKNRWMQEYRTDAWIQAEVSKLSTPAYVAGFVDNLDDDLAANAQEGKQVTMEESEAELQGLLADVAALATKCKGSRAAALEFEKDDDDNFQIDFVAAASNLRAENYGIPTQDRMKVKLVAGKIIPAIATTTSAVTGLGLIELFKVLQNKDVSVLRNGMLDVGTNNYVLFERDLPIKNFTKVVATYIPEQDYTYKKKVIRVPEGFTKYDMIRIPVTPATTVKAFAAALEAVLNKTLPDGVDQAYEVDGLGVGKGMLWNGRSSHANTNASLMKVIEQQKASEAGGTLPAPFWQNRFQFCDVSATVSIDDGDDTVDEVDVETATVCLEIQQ

[3] = biological target: AMP-activated protein kinase, AMPK (Homo sapiens) (UniProt P54646+O43741+P54619+Q9UGJ0+Q9Y478+Q13131+Q9UGI9); test: AMP-dependent Kinase enzyme assay. An in vitro enzyme assay that detects ADP turnover that is directly proportional to AMPK activity. This uses naive AMPK that is activated during the assay with MK-8722; type: functional; settings: 30 µM
[4] = biological target: Sialic acid-binding Ig-like lectin 9 (Homo sapiens) (UniProt Q9Y336); test: Hs-Siglec9 ALPHAscreen SOP 20170721; settings: 10 µM
Chain of Sialic acid-binding Ig-like lectin 9 (Homo sapiens) (Q9Y336 whole entry): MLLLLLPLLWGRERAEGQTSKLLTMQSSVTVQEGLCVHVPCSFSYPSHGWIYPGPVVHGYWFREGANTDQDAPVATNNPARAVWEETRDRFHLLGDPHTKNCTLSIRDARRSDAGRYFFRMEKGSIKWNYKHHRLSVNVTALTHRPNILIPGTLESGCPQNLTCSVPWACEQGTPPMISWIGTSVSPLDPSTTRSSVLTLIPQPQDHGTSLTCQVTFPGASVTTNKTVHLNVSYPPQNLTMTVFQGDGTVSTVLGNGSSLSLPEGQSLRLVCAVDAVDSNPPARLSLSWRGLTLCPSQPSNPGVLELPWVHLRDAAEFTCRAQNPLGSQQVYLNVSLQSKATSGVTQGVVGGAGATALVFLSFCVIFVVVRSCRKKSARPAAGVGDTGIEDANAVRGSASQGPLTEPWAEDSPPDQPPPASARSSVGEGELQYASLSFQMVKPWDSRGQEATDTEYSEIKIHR

[5] = system: Trypanosoma cruzi; test: Trypanosoma cruzi phosphomannomutase and mannose-1-phosphate guanylyltransferase assay; type: functional; settings: 10 µM
[6] = biological target: T2, Arginase-2, mitochondrial (Homo sapiens) (UniProt P78540); test: in vitro enzyme assay to detect the production of urea directly proportional to the activity of Arginase II; type: functional; settings: 33.3 µM; further: in the data most compounds retested in dose-response had high values
T2 sequence (whole entry): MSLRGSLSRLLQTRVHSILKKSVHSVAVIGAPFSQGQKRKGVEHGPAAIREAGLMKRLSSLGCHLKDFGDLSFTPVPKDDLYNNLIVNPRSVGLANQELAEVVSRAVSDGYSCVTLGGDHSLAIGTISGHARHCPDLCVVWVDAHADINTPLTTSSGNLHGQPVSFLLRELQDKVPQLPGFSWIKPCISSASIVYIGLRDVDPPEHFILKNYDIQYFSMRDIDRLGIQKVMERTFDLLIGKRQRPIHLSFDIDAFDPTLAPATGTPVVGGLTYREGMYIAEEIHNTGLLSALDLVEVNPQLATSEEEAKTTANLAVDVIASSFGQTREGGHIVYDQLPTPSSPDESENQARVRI

[7] = biological target: T3, Proteasome subunit beta (Trypanosoma cruzi) (UniProt O96673); test: Trypanosoma cruzi proteasome chymotrypsin-like activity (TcProtChymo) assay.; further: in the data most compounds retested in dose-response had high values; type: functional; settings: 9.37 µM
T3 sequence (whole entry): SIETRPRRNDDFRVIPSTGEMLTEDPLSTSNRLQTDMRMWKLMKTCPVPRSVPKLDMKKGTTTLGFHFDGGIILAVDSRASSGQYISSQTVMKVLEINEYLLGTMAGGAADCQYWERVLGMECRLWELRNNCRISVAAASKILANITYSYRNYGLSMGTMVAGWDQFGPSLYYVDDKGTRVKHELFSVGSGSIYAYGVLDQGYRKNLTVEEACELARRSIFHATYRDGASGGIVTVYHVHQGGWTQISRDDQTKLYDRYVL

[8] = system: N/A; test: Trypanosoma cruzi proteasome luciferase counter-screen; type: functional; settings: 9.37 µM
[9] = organism: Homo sapiens; test: To identify inhibition of the IFN signalling (Jak-Stat) pathway via expression of an eGFP reporter gene under the control of an IFN-stimulated response element (ISRE) containing MxA promoter.; type: functional; settings: 30 µM
[10] = biological target: T4, Tyrosyl-tRNA synthetase, putative (Trypanosoma cruzi (strain CL Brener)) (UniProt Q4DSP6); test: Trypanosoma cruzi tyrosyl tRNA synthetase (TcYRS) _High Tyrosine SOP; type: functional; settings: 30 µM; further: in the data most compounds retested in dose-response had high values
T4 sequence (whole entry): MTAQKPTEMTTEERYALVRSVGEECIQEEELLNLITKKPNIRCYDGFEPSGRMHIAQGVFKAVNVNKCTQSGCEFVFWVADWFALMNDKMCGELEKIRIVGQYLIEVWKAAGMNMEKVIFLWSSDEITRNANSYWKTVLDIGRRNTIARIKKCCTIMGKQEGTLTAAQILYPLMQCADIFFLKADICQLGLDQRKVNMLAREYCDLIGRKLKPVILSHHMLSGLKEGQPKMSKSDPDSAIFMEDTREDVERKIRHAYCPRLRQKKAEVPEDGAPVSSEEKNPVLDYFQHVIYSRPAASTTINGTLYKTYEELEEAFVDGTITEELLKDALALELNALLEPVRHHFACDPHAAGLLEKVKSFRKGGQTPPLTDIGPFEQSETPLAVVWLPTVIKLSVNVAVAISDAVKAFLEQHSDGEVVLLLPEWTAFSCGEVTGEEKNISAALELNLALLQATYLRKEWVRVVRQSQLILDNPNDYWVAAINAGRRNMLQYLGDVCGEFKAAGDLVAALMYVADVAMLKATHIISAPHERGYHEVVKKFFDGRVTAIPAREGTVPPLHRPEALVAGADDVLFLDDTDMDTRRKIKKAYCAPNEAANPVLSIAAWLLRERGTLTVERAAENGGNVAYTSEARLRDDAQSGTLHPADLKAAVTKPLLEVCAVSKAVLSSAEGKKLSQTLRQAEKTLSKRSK

[11] = biological target: T4, Tyrosyl-tRNA synthetase, putative (Trypanosoma cruzi (strain CL Brener)); test: Trypanosoma cruzi tyrosyl tRNA synthetase (TcYRS) SOP; type: functional; settings: 30 µM
[12] = biological target: Chromo domain-containing protein 1 (Saccharomyces cerevisiae (strain ATCC 204508 / S288c) (Baker's yeast)) (UniProt P32657); test: ScCHD-1 Enzyme Inhibition Assay; type: functional; settings: 30 µM; further: in the data most compounds retested in dose-response had high values
Chain of Chromo domain-containing protein 1 (Saccharomyces cerevisiae (strain ATCC 204508 / S288c) (Baker's yeast)) (P32657 whole entry, the tested form may be a part): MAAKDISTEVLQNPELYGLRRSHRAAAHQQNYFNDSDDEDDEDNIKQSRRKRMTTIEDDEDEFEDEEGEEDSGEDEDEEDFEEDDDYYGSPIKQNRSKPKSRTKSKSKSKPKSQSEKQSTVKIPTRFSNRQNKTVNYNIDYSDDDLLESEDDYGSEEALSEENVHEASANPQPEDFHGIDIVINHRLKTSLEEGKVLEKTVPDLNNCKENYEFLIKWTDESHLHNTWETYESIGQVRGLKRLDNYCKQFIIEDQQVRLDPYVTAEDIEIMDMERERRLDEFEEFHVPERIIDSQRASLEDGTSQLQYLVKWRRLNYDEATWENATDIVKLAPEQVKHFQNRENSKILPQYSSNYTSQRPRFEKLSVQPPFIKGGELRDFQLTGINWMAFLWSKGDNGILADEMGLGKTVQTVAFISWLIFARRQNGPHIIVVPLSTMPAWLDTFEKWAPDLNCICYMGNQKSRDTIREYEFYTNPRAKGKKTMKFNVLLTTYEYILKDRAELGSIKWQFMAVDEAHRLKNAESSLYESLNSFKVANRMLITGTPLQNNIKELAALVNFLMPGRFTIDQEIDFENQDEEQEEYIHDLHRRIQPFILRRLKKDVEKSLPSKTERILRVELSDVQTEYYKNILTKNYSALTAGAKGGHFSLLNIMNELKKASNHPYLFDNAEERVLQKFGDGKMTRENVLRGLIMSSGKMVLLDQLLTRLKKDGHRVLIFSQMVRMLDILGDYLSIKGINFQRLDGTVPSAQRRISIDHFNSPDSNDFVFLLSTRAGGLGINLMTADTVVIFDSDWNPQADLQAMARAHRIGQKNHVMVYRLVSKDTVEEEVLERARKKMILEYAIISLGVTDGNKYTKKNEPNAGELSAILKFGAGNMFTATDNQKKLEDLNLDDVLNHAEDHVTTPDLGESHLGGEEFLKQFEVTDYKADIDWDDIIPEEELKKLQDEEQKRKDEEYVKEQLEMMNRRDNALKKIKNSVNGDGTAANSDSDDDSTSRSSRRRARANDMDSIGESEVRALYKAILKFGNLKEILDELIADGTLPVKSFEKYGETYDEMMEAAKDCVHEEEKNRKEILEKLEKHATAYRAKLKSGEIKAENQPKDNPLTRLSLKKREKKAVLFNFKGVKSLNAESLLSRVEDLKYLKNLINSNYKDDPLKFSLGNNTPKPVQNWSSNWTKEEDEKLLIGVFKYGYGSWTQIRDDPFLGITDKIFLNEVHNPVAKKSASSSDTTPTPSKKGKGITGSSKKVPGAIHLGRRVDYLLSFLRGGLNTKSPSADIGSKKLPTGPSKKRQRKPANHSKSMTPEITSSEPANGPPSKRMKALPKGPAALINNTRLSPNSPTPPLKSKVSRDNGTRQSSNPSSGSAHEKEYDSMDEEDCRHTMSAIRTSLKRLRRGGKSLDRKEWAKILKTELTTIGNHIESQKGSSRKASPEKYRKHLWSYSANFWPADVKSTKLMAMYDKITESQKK

| Structure (SMILES) | Percent Effect [1] | Percent Effect [2] | Percent Effect [3] | Percent Effect [4] | Percent Effect [5] | Percent Effect [6] | Percent Effect [7] | Percent Effect [8] | Percent Effect [9] | Percent Effect [10] | Percent Effect [11] | Percent Effect [12] |
| --- | --- | --- | --- | --- | --- | --- | --- | --- | --- | --- | --- | --- |
| CCOc1cc(/C=C/c2ncc(C(=O)O)s2)ccc1O | -3.57% | 11.4% | 44.7% | 0.0396% | -3.38% | 4.95% | 47.2% and 46.2% and 45.3% | 10.5% and 16.9% | 7.54% | 4.17% | 7.59% | -20.7% |
| CCOc1ccc(S(=O)(=O)NCc2cccnc2N(C)C)cc1 | -2.65% | 27.9% | -9.37% | -4.06% | 7.08% | -5.7% | 7.29% |  | 58.7% | 7.39% | 26.6% | -5.96% |
| COCc1nc(C(=O)N2CCCC2c2c(C)nn(C)c2C)cs1 (centres undefined) | -0.948% | -3.8% | 3.43% | 1.97% | -1.33% | 0.645% | -0.172% |  | 12% | 3.12% | 5.06% | 2.98% |
| CC(C)(C)c1cnc(CN2CCC[C@H]2CO)o1 | -1.75% | -5.2% | 4.08% | 12.3% | 5.62% | -0.712% | -1.01% |  | -3.74% | 7.77% | 9.76% | -5.64% |
| Cc1ccc(S(=O)(=O)N2CCc3nc(C4CCNCC4)ncc3C2)cc1 | -3.69% | 9.46% | -15.7% | 1.15% | 2.77% | -4.41% | 21.6% and 22.5% and 38.9% | 8.48% and 9.51% | 9.56% | 17.2% | 24.7% | -21.4% |
| COc1ccc(-c2nnc(SC(C)C(=O)NCC(C)C)[nH]2)c(OC)c1 (centres undefined) | -3.62% | 10.5% | 2.87% | 6.11% | 1.27% | -3.55% | 13.5% |  | 91.3% | 3.19% | 18.2% | 2.44% |
| Cc1cnn(CC2CCCN2Cc2cc(=O)n3ccccc3n2)c1 (centres undefined) | -4.27% | -2.7% | -0.318% | -1.03% | 2.05% | 2.73% | 16.7% |  | -16.2% | 7.53% | 8.64% | -4.06% |
| CCc1cc(C)c(C(=O)N2CCCC2CC(=O)c2cnn(C)c2)o1 (centres undefined) | -1.93% | -1.27% | 169% | -0.655% | -1.13% | -1.5% | 7.03% |  | 7.3% | -1.04% | 0% | -4.62% |
| Cc1ccsc1CN(CCN(C)C)Cc1ccccn1 | -5.5% | 4.17% | -16.2% | 21.2% | 5.15% | 18.5% | 11.1% |  | -4.45% | 7.37% | 15.4% | -9.23% |
| CN1CCCC1c1ccc(C(=O)N2CCc3ccccc3C2)s1 (centres undefined) | -3.53% | -16.2% | 2.64% | -7.08% | -3.81% | -2.73% | 74.8% and 75.3% and 64.5% | 44.8% and 43.9% | 16.1% | 3.23% | -3.7% | 7.75% |
| COCCN1CCN(CCCS(C)(=O)=O)CC1C (centres undefined) | -5.52% | 21.6% | -8.32% | 7.36% | 9.56% | 0.924% | 9.16% |  | 4.15% | 9.9% | 28.1% | 52% |
| Cc1cnn(CCNCc2csc(-c3cccs3)n2)c1 | -2.47% | -2.63% | 5.67% | 8% | -0.564% | -1.92% | 13.7% |  | 0.0858% | -3.43% | 0% | 6.81% |
| O=S1(=O)COCCN1Cc1cccc(Cl)c1 | -1.74% | 5.41% | -2.78% | 6.98% | 7.92% | -1.91% | 13.4% |  | 17.7% | 8.99% | 12.2% | -2.28% |
| NCC1CN(c2nc(-c3ccccc3)nc3c2CCNCC3)CCO1 (centres undefined) | -3.14% | 2.74% | -7.79% | 3.51% | 9.32% | 0.798% | -1.11% |  | 4.88% | 24% | 28.4% | 0.577% |
| COc1cccc(CNCc2c(C(C)C)nn(C)c2N(C)C)c1OC | 2% | 10.5% | -0.641% | -1.37% | -7.33% | 2.68% | 16.2% |  | 8.82% | 3.43% | 7.32% | -8.1% |
| Cc1ccc(NC2CCN(C(=O)CCc3ccco3)CC2)nn1 | -5.56% | 2.7% | 6.46% | 1.2% | 0.836% | 0.554% | 21.9% and 32.9% and 29.3% | -1.73% and 1.88% | 8.89% | 11.9% | -1.22% | 0.23% |
| CCc1nnc2n1CCN(Cc1ccc3c(c1)OCCO3)C2 | 0.332% | 18.9% | -5.31% | -8.03% | -3.06% | 1.29% | 7.9% |  | 28.3% | 2.97% | 13.4% | -0.119% |
| COc1cc(CNC(=O)c2c(C)noc2C(C)C)ccn1 | -2.87% | 26% | -8.18% | 3.15% | 3.75% | 3.92% | 10.8% |  | 9.63% | 10.7% | 21.9% | -10.2% |
| COCCC(=O)N1CCC2(CN(Cc3ccc(OC)c(F)c3)C2)C1 | 1.99% | 13.7% | -3.76% | 8.62% | 5.16% | 0.399% | 6.42% |  | -17.9% | 6.25% | 18.5% | -0.472% |
| CCn1cc(CN2CCCC(CO)(CCc3ccccc3)C2)c(C)n1 (centres undefined) | -3.86% | 8.11% | -1.51% | 28.3% | 5.18% | 18.1% | 12.1% |  | -7.2% | 0% | 11.1% | -12.5% |
